Assay results as given in ChEMBL document CHEMBL1961873, “Compounds: GSK PKIS; Assays: Nanosyn kinase panel” (2012).

Key:
[1] = target: Fibroblast growth factor receptor 4 (Homo sapiens) (UniProt P22455); settings: at 1 µM;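 also: reported figure is the averaged percent inhibition of FGFR4, from the GSK PKIS kinase screening panel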
[2] = target: Tyrosine-protein kinase Fgr (Homo sapiens) (UniProt P09769); settings: at 0.1 µM
[3] = target: Tyrosine-protein kinase Fgr (Homo sapiens) (UniProt P09769); settings: at 1 µM
[4] = target: Vascular endothelial growth factor receptor 1 (Homo sapiens) (UniProt P17948); settings: at 0.1 µM
Chain of Vascular endothelial growth factor receptor 1 (Homo sapiens) (P17948 whole entry): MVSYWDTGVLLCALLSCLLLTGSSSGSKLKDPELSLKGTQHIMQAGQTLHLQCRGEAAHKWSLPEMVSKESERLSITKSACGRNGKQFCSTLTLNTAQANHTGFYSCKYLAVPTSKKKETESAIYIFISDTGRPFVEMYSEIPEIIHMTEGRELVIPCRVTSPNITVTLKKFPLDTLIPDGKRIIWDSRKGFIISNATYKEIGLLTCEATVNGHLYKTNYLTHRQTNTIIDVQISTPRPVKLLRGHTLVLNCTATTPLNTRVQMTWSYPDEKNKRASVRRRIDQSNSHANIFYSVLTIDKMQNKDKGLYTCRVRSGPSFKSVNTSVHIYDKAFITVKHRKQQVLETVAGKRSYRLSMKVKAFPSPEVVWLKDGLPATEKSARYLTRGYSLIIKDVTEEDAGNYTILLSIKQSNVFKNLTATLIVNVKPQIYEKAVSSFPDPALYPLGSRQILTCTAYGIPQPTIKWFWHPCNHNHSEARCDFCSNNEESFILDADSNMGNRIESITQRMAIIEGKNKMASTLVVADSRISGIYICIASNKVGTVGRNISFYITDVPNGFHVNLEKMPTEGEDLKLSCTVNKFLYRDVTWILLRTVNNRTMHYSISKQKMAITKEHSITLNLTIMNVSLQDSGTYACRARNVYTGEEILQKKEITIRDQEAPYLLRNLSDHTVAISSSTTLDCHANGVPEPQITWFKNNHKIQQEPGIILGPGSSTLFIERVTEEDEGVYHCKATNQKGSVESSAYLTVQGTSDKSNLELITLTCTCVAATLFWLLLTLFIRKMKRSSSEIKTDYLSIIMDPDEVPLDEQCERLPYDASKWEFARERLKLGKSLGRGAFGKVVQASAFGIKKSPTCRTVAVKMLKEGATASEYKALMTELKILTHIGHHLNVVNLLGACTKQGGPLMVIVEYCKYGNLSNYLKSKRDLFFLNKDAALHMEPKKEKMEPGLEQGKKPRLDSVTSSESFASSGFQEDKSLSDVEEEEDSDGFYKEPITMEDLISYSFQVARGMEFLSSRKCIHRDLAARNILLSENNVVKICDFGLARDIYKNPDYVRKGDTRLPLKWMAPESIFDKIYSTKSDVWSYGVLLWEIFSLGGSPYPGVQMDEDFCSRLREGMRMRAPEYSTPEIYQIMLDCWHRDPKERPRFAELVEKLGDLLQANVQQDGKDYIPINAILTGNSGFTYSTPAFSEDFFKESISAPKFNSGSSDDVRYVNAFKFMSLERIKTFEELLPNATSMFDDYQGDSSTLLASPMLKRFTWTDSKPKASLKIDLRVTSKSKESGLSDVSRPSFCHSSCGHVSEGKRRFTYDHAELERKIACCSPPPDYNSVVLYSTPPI

[5] = target: Vascular endothelial growth factor receptor 1 (Homo sapiens) (UniProt P17948); settings: at 1 µM
[6] = target: Receptor-type tyrosine-protein kinase FLT3 (Homo sapiens) (UniProt P36888); settings: at 0.1 µM
[7] = target: Receptor-type tyrosine-protein kinase FLT3 (Homo sapiens) (UniProt P36888); settings: at 1 µM
[8] = tested on: T1, Receptor-type tyrosine-protein kinase FLT3 (Homo sapiens), P36888 [D835Y]; settings: at 0.1 µM
T1 sequence (whole entry): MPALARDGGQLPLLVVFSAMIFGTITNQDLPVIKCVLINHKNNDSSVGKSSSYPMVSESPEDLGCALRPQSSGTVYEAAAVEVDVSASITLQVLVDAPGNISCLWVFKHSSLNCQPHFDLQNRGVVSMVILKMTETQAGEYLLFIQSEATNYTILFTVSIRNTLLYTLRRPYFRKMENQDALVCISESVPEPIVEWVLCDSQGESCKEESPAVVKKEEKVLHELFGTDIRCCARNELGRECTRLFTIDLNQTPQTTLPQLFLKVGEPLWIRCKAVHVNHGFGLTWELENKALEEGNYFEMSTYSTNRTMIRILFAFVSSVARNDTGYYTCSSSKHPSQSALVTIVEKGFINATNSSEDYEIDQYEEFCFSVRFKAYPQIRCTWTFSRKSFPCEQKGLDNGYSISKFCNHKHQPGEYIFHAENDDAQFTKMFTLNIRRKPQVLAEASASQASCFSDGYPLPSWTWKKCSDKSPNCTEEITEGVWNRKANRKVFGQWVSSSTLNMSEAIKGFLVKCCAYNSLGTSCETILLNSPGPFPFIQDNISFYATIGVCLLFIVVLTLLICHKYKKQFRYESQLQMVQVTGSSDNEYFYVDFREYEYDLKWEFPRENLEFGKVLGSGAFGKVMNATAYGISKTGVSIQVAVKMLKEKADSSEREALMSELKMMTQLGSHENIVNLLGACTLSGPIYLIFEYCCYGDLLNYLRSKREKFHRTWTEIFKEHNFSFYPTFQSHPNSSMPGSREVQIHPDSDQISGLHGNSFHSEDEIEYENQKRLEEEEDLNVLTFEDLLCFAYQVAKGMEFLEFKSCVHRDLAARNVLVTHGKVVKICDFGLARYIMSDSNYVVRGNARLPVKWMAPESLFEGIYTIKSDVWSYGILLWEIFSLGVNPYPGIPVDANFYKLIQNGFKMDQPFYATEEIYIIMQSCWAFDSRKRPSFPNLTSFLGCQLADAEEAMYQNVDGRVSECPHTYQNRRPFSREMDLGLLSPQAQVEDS

[9] = target: Non-receptor tyrosine-protein kinase TYK2 (Homo sapiens) (UniProt P29597); settings: at 1 µM;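 also: values are mean percent inhibition of TYK2 kinase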
[10] = target: T2, Tyrosine-protein kinase receptor TYRO3 (Homo sapiens) (UniProt Q06418); settings: at 0.1 µM
T2 sequence (whole entry): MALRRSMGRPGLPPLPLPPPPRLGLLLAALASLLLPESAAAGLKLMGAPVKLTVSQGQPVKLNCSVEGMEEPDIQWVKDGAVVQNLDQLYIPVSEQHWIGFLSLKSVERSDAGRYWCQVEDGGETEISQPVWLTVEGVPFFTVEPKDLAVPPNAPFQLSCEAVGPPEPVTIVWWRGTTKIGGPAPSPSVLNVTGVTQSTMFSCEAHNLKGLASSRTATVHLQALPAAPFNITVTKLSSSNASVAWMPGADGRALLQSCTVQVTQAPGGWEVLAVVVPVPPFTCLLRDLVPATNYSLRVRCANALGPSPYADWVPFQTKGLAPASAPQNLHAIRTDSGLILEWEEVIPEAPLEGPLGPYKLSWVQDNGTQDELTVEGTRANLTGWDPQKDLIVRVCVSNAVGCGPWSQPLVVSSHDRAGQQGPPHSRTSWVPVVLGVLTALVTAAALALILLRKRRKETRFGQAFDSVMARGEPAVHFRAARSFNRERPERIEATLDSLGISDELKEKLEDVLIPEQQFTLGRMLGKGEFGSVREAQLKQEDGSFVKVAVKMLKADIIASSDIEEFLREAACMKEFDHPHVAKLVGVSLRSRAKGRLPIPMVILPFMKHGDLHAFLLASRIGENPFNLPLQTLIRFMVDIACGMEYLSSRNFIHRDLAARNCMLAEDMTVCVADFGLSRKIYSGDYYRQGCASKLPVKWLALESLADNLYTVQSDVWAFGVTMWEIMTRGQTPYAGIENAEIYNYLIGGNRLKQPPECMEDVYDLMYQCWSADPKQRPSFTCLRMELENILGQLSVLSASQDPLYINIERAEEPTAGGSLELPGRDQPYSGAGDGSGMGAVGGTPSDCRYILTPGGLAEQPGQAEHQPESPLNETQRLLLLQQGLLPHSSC

[11] = target: T2, Tyrosine-protein kinase receptor TYRO3 (Homo sapiens); settings: at 1 µM
[12] = target: Tyrosine-protein kinase Yes (Homo sapiens) (UniProt P07947); settings: at 0.1 µM
Chain of Tyrosine-protein kinase Yes (Homo sapiens) (P07947 2-543 limits assumed): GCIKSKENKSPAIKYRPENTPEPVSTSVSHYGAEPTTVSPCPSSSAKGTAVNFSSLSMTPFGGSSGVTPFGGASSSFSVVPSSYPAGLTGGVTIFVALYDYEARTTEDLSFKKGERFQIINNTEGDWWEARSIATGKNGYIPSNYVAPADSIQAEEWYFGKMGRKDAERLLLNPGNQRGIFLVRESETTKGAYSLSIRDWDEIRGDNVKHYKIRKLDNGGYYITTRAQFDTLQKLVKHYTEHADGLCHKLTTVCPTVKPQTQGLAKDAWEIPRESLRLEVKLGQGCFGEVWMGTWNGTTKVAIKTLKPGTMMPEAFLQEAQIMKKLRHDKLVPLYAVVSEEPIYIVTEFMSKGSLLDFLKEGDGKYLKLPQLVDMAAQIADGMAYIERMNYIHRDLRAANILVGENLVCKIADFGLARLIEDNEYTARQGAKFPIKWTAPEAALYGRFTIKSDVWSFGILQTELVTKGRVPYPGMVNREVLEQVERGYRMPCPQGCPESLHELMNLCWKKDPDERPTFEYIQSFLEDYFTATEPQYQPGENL

[13] = target: Tyrosine-protein kinase Yes (Homo sapiens) (UniProt P07947); settings: at 1 µM
[14] = target: T3, Tyrosine-protein kinase ZAP-70 (Homo sapiens) (UniProt P43403); settings: at 0.1 µM
T3 sequence (whole entry): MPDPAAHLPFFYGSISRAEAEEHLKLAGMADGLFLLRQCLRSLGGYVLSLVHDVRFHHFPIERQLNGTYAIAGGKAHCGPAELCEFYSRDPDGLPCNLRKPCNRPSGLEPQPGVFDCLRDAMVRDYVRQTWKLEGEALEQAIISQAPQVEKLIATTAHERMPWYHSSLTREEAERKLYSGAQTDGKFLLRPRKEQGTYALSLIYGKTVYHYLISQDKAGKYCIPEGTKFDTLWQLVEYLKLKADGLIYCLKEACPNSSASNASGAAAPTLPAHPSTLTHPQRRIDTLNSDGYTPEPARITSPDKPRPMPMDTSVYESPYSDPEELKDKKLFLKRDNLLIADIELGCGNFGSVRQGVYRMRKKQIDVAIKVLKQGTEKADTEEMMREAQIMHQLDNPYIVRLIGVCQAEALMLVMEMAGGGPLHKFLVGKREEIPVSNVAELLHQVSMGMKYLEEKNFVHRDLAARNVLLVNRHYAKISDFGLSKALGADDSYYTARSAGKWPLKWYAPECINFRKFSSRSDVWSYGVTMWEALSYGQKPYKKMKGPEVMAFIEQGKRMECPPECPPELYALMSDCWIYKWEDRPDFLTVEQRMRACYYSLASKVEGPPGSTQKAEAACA

[15] = target: T3, Tyrosine-protein kinase ZAP-70 (Homo sapiens); settings: at 1 µM
[16] = target: Serine/threonine-protein kinase B-raf (Homo sapiens) (UniProt P15056); settings: at 0.1 µM
Chain of Serine/threonine-protein kinase B-raf (Homo sapiens) (P15056 whole entry): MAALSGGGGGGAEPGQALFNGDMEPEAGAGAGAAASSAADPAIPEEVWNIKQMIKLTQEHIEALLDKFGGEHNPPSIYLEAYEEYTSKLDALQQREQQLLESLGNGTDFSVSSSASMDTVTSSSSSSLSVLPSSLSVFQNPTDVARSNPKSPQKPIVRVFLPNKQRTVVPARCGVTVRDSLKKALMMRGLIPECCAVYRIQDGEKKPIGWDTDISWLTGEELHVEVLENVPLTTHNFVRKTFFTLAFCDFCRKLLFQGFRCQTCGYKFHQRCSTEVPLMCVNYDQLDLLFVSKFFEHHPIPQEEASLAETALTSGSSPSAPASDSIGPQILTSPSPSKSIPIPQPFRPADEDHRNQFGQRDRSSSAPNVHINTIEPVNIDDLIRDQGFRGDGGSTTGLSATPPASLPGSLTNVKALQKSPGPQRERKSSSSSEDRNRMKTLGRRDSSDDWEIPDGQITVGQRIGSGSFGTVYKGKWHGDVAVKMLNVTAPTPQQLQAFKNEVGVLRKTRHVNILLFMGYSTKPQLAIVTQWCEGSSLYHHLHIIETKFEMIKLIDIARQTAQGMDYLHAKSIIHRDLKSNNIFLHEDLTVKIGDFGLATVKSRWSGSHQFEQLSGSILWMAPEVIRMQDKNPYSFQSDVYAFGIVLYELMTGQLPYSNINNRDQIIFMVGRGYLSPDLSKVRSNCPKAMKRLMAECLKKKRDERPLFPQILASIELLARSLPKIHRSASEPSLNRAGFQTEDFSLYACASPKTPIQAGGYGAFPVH

[17] = target: Serine/threonine-protein kinase B-raf (Homo sapiens) (UniProt P15056); settings: at 1 µM
[18] = tested on: Serine/threonine-protein kinase B-raf (Homo sapiens), P15056 [V600E]; settings: at 0.1 µM
Chain of Serine/threonine-protein kinase B-raf (Homo sapiens), P15056 [V600E] (P15056 whole entry V600E): as the sequence (P15056 whole entry) above, with V600E counted along it

[19] = tested on: Serine/threonine-protein kinase B-raf (Homo sapiens), P15056 [V600E]; settings: at 1 µM
[20] = target: RAF proto-oncogene serine/threonine-protein kinase (Homo sapiens) (UniProt P04049); settings: at 0.1 µM;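 also: values are mean CRAF kinase inhibition from profiling of the GSK Published Kinase Inhibitor Set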
Chain of RAF proto-oncogene serine/threonine-protein kinase (Homo sapiens) (P04049 whole entry): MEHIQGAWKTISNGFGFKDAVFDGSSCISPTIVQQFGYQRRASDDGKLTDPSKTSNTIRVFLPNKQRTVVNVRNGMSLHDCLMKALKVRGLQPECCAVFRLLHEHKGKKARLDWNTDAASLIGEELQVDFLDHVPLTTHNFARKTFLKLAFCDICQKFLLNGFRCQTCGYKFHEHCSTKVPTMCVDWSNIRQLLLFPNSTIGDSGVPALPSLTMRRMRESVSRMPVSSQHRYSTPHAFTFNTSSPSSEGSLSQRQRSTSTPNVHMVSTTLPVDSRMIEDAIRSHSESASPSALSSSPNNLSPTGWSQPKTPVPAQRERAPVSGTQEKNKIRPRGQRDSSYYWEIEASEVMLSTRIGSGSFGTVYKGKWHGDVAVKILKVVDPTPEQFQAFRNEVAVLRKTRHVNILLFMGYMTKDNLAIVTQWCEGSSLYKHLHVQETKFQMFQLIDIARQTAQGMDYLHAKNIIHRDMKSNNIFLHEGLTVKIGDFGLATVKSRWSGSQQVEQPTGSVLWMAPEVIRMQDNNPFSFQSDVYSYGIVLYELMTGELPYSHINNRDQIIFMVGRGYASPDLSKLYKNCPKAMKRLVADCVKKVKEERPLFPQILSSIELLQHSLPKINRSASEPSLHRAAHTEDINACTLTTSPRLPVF

Chain of Fibroblast growth factor receptor 4 (Homo sapiens) (P22455 22-802 limits assumed): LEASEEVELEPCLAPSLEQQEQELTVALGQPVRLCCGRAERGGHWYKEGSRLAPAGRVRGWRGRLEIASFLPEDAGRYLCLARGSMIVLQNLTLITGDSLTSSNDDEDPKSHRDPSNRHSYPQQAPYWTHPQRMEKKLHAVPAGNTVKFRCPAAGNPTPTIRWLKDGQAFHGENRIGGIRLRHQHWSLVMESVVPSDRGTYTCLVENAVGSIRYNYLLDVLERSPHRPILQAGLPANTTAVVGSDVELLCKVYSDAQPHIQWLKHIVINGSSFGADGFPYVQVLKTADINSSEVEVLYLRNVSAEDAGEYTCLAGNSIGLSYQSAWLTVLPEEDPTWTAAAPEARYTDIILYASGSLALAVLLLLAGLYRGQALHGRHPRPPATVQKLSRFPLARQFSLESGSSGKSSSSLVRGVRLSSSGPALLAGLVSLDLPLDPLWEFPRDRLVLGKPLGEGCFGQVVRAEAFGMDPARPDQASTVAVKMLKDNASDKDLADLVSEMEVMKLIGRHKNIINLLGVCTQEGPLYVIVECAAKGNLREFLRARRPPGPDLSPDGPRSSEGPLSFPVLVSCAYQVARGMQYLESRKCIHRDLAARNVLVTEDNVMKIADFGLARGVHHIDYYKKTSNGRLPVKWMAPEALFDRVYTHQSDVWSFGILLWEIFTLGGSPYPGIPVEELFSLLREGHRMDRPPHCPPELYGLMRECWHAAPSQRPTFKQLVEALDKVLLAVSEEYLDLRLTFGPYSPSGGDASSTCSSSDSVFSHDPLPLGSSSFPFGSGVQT
Chain of Tyrosine-protein kinase Fgr (Homo sapiens) (P09769 2-529 limits assumed): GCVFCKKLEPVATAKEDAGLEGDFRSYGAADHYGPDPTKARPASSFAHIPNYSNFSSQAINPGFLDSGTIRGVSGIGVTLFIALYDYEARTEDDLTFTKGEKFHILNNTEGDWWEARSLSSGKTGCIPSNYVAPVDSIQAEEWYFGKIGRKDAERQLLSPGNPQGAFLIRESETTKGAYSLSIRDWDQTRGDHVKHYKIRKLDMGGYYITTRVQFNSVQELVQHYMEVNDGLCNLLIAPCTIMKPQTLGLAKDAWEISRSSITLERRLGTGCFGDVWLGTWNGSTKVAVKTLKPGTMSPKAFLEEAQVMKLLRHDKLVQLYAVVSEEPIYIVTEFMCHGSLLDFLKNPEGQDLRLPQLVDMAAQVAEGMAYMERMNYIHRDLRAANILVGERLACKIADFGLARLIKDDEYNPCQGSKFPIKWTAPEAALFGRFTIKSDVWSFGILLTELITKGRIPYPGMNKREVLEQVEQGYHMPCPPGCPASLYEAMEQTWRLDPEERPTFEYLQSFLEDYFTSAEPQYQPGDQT

| Structure (SMILES) | inhibition [1] | inhibition [2] | inhibition [3] | inhibition [4] | inhibition [5] | inhibition [6] | inhibition [7] | inhibition [8] | inhibition [9] | inhibition [10] | inhibition [11] | inhibition [12] | inhibition [13] | inhibition [14] | inhibition [15] | inhibition [16] | inhibition [17] | inhibition [18] | inhibition [19] | inhibition [20] |
| --- | --- | --- | --- | --- | --- | --- | --- | --- | --- | --- | --- | --- | --- | --- | --- | --- | --- | --- | --- | --- |
| O=C(Nc1n[nH]c2nc(-c3ccc(O)cc3)c(Br)cc12)C1CC1 | 3.05% | 7.15% | 21.3% | 2.34% | 17.7% | 5.54% | 25.7% | 4.14% | 17.6% | 10.4% | 41.4% | 5.61% | 27.4% | 5.14% | 4.28% | 9.27% | 12.6% | 10.1% | 13% | -1.54% |
| COc1cc(Nc2ncc3c(C)nc(-c4cccc(Oc5ccccc5)c4)n3n2)cc(OC)c1OC | 1.97% | 0.02% | 4.22% | 0.68% | 2.1% | 3.86% | 28.5% | 3.72% | -3.18% | 2% | 5.32% | -0.14% | 7.34% | 1.87% | -1.81% | 3.08% | 12.2% | 2.54% | 11.4% | 2.2% |
| CN(C)CCOc1ccc(-c2cc(-c3ccc4c(c3)CCC4=NO)c(-c3ccncc3)o2)cc1 | -1.71% | 1.5% | 7.33% | -0.18% | -0.16% | -0.73% | -1.89% | -7.59% | 0.1% | -0.87% | 2.92% | 2.18% | 9.45% | -2.95% | 0.13% | 48.5% | 85% | 56.3% | 86.2% | -4.4% |
| Fc1ccc(-c2ncn(CCCN3CCOCC3)c2-c2ccncc2)cc1 | 0.42% | -2.23% | 3.21% | -2.17% | 0.42% | 0.43% | 1.49% | -3.55% | -0.81% | -0.71% | -1.64% | -0.25% | -0.03% | 3.48% | 3.14% | 0.29% | 1.33% | 0.73% | 0.78% | -0.34% |
| COc1ccc2cc(-c3c(-c4ccncc4)nc(-c4ccc(S(C)(=O)=O)cc4C)n3C)ccc2c1 | 2.96% | 3.77% | 4.62% | 0.91% | 2.09% | 1.65% | 1% | -1.54% | -1.13% | 2.19% | 5.53% | 3.64% | 20.9% | -0.34% | 0.82% | 6.36% | 6.36% | 6.6% | 5.85% | 5.5% |
| O=C1NC(=O)C(c2cccc(Cl)c2)=C1Nc1ccc(Cl)c(C(=O)O)c1 | 1.23% | 5.15% | 1.19% | 2.61% | 7.03% | 3.91% | 0.25% | -6.52% | -1.23% | 1.77% | 2.5% | 4.03% | 6% | 4.89% | 2.76% | 5.48% | 2.76% | 6.61% | 4.77% | 2.73% |
| NC(=O)Cc1ccccc1Oc1nccc(-c2c(-c3ccc(F)cc3)ncn2C2CCNCC2)n1 | 0.51% | 0.84% | 2.97% | 0.07% | 0.23% | -1.59% | 1.61% | -3.58% | -2.45% | 0.04% | -0.3% | 1.2% | 2.44% | 2.88% | -4.81% | 3.8% | 6.06% | 3.3% | 4.77% | -0.15% |
| CN(C)CCCNc1nccc(-c2c(-c3ccc(F)cc3)nn3cc(C(F)(F)F)ccc23)n1 | -0.45% | 1.41% | 9.12% | 0.51% | 1.19% | 0.5% | 4.18% | -2.41% | -0.14% | 1.1% | 1.35% | 0.79% | -0.45% | -2.33% | -4.78% | 2.11% | 2.24% | 2.52% | 2.19% | 3.17% |
| O=C(NCC1CC1)c1ccc(-c2cccc(C(=O)NC3CC3)c2)cc1 | 0.84% | -0.78% | 4.28% | 2.16% | 3.45% | 1.49% | 3.46% | 0.3% | -5.6% | 3.93% | 0.81% | -0.02% | -2.38% | 1.15% | 1.3% | 3.46% | 3.07% | 1.59% | 1.43% | 5.36% |
| C#Cc1cccc(Nc2ncnc3ccc(OCCCCNCCS(C)(=O)=O)cc23)c1 | -1.61% | 10.5% | 15.5% | 2.51% | 4.95% | 1.29% | 2.94% | 3.91% | -1.47% | 2.65% | 8.46% | 4.13% | 12.3% | -1.39% | -2.29% | 8.08% | 6.4% | 8.35% | 5.48% | -5.79% |
| COc1cc2ncn(-c3cc(OCc4cccs4)c(C(N)=O)s3)c2cc1OC | 1.23% | 11.1% | 13.7% | 2.16% | 10.3% | 0.99% | 4.24% | -6.36% | 0.53% | 2.86% | 8.04% | 4.84% | 21.2% | -0.46% | 3.04% | 1.7% | 0.38% | 2.45% | 0.77% | 1.73% |
| FC(F)(F)c1cccc(Nc2nccc(-c3cnn4nc(-c5ccccc5)ccc34)n2)c1 | 1.26% | 2.98% | 8.69% | 2.04% | 1.17% | 1.84% | 18.2% | -4.32% | -5.81% | -0.57% | 0.62% | 2.51% | 24.8% | 0.98% | 2.56% | 3.36% | 4.64% | 2.72% | 4.02% | -0.56% |
| O=C(Nc1ccc(Oc2ccc3[nH]c(NC(=O)c4ccccc4)nc3c2)cc1)Nc1cc(C(F)(F)F)ccc1F | 0.83% | 9.57% | 7.53% | 5.53% | 39.3% | 6.63% | 53.4% | -0.18% | -0.97% | 2.33% | 16.8% | 1.01% | 7.23% | -1.74% | 1.65% | 4.48% | 33.4% | 5.24% | 42.7% | -3.16% |
